Assay [1] addresses Sphingosine kinase 1 (Homo sapiens) (UniProt Q9NYA1). Particulars: at 1 µM.
In assay [2] the target is T1, Sphingosine kinase 2 (Homo sapiens) (UniProt Q9NRA0).
T1 sequence (whole entry): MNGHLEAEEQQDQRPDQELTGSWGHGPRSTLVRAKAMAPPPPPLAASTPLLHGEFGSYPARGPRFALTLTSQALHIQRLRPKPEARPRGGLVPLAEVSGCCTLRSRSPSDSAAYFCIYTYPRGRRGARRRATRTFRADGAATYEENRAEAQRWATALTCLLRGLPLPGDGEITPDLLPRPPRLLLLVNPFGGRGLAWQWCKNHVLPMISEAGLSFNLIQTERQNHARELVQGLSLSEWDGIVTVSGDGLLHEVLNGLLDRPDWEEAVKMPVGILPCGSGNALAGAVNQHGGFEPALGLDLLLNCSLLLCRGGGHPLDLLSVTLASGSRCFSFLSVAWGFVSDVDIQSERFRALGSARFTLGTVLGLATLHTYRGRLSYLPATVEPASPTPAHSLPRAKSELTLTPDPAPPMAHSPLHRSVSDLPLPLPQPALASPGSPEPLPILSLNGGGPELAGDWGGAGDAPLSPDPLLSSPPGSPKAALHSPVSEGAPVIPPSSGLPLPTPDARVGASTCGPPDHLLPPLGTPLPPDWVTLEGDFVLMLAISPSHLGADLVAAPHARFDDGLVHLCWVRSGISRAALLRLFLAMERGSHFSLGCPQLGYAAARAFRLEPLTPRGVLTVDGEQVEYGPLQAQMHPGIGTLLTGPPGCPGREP
Particulars: at 0.1 µM.

Assay [3] has as its target T1, Sphingosine kinase 2 (Homo sapiens). Particulars: at 1 µM.
The target in assay [4] is Casein kinase II subunit alpha (Homo sapiens) (UniProt P68400). The note with it: at 0.1 µM.
Casein kinase II subunit alpha (Homo sapiens), sequence (P68400 whole entry, looked up): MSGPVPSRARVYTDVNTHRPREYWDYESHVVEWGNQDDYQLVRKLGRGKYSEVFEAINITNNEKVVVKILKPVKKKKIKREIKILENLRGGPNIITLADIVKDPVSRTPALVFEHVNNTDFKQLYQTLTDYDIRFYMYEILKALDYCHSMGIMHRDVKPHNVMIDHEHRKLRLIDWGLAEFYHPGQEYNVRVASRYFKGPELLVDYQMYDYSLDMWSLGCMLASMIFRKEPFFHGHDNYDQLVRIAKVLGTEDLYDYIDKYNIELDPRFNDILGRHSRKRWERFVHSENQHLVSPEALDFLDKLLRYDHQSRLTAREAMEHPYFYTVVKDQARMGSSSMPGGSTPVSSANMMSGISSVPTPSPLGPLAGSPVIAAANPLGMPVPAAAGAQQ
Assay [5] has the same target. Particulars: at 1 µM.
In assay [6] the target is T2, Inhibitor of nuclear factor kappa-B kinase subunit alpha (Homo sapiens) (UniProt O15111).
T2 sequence (whole entry): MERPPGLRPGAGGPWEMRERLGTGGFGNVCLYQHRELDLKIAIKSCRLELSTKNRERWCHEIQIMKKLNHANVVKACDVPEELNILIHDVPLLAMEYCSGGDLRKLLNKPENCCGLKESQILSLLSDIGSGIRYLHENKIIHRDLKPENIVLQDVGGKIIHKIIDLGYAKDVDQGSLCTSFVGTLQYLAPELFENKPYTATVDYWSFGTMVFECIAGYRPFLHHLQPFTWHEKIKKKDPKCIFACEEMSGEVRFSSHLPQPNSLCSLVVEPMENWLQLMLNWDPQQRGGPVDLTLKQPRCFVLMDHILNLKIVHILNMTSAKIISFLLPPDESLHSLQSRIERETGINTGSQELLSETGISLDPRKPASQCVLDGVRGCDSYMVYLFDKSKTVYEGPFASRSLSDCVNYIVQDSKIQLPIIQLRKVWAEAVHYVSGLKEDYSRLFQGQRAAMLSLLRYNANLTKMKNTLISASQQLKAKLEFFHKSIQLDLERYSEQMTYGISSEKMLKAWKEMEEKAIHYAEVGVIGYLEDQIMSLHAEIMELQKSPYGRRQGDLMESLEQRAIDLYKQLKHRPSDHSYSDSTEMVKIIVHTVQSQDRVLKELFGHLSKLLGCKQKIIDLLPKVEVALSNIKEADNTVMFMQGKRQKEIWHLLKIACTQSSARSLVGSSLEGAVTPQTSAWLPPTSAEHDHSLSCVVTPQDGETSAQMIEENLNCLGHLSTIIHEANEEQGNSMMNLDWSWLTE
The note with it: at 0.1 µM.

Assay [7] addresses T2, Inhibitor of nuclear factor kappa-B kinase subunit alpha (Homo sapiens). Particulars: at 1 µM.
Assay [8] addresses T3, Inhibitor of nuclear factor kappa-B kinase subunit beta (Homo sapiens) (UniProt O14920).
T3 sequence (whole entry): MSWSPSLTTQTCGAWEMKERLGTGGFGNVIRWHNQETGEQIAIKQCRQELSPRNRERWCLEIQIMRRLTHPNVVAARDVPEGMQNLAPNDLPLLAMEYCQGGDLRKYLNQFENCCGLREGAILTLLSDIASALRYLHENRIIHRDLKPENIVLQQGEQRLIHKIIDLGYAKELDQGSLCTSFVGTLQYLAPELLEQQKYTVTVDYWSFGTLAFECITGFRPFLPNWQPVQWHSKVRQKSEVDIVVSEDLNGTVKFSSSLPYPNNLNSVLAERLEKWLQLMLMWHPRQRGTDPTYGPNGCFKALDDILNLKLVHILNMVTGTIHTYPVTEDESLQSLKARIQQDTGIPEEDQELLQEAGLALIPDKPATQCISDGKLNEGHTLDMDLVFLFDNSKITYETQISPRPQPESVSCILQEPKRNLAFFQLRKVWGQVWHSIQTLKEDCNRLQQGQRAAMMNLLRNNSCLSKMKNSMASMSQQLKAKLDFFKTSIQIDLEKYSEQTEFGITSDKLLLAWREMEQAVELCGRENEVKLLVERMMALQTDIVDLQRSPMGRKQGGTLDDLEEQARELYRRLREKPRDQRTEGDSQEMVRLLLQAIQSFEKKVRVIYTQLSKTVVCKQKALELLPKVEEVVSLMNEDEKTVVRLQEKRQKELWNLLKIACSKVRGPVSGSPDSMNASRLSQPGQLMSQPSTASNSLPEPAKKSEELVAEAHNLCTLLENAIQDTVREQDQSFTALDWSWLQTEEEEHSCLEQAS
The note with it: at 0.1 µM.

Assay [9] concerns the target T3, Inhibitor of nuclear factor kappa-B kinase subunit beta (Homo sapiens). Particulars: at 1 µM.
Assay [10] concerns the target T4, Inhibitor of nuclear factor kappa-B kinase subunit epsilon (Homo sapiens) (UniProt Q14164).
T4 sequence (whole entry): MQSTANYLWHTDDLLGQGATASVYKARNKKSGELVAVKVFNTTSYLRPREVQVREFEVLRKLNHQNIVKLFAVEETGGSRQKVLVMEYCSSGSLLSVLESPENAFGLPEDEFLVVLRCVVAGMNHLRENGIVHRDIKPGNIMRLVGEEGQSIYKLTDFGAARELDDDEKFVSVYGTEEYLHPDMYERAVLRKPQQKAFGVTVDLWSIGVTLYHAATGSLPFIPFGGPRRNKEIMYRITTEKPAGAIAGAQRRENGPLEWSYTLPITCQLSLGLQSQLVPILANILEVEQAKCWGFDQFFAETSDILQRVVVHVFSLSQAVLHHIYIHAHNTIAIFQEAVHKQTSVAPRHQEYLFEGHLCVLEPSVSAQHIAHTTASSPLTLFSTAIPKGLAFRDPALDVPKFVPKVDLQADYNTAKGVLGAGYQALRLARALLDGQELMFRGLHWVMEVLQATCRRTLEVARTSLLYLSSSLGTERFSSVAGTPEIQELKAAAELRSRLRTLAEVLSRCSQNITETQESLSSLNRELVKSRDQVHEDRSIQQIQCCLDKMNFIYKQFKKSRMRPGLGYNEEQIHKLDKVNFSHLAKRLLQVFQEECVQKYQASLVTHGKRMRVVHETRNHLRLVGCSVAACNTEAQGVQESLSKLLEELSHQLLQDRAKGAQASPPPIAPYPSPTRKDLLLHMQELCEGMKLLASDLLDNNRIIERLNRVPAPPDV
Particulars: at 0.1 µM.

In assay [11] the target is T4, Inhibitor of nuclear factor kappa-B kinase subunit epsilon (Homo sapiens). The note with it: at 1 µM.
In assay [12] the target is T5, Serine/threonine-protein kinase Nek1 (Homo sapiens) (UniProt Q96PY6).
T5 sequence (whole entry): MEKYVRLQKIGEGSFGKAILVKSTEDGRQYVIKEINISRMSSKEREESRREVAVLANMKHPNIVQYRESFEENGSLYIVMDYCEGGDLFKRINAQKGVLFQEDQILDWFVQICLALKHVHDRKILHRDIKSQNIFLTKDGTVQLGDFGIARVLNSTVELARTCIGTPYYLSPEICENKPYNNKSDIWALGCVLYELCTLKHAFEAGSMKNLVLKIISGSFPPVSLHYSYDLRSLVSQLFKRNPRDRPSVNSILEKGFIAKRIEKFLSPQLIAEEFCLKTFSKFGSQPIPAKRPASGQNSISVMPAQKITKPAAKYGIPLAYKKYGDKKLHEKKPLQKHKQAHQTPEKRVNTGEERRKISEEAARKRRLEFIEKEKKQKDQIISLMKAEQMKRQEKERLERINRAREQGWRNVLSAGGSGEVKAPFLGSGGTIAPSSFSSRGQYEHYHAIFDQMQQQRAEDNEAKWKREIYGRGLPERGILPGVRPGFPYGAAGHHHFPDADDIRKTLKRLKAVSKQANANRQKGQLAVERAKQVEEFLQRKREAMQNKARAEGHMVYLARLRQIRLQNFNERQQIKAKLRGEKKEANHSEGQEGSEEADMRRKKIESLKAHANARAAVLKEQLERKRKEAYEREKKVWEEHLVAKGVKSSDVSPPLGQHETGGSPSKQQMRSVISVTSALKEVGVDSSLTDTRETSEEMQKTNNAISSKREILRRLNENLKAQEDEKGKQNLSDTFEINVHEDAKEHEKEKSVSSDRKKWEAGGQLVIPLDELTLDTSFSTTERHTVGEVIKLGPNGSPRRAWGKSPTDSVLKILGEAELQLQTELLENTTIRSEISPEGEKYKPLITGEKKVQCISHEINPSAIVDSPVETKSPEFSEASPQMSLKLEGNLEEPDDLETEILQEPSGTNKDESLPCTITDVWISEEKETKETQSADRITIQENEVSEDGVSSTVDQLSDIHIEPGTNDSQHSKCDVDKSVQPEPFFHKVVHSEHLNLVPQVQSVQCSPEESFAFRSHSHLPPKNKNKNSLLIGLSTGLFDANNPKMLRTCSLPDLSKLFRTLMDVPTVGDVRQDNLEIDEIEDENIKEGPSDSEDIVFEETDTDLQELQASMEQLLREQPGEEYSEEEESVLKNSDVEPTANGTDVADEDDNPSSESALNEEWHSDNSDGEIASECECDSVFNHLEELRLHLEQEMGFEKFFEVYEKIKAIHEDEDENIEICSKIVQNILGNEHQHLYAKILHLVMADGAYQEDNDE
Particulars: at 0.1 µM.

For assay [13], the target named is T5, Serine/threonine-protein kinase Nek1 (Homo sapiens). Particulars: at 1 µM.
The target of assay [14] is T6, Serine/threonine-protein kinase Nek2 (Homo sapiens) (UniProt P51955).
T6 sequence (whole entry): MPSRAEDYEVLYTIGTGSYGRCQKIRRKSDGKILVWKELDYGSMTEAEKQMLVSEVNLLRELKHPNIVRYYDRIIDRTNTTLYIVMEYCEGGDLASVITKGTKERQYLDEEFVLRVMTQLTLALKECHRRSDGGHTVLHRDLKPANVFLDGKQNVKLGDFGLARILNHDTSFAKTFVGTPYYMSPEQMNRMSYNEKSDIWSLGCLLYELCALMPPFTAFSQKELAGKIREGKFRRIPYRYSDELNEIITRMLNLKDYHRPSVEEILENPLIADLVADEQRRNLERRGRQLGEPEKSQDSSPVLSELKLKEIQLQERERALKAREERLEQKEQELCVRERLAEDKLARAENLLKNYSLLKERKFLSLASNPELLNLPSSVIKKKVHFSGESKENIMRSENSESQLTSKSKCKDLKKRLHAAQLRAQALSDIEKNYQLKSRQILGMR
The note with it: at 0.1 µM.

In assay [15] the target is T6, Serine/threonine-protein kinase Nek2 (Homo sapiens). Particulars: at 1 µM.
The target in assay [16] is Serine/threonine-protein kinase Nek6 (Homo sapiens) (UniProt Q9HC98). Particulars: at 0.1 µM.
Serine/threonine-protein kinase Nek6 (Homo sapiens), sequence (Q9HC98 whole entry): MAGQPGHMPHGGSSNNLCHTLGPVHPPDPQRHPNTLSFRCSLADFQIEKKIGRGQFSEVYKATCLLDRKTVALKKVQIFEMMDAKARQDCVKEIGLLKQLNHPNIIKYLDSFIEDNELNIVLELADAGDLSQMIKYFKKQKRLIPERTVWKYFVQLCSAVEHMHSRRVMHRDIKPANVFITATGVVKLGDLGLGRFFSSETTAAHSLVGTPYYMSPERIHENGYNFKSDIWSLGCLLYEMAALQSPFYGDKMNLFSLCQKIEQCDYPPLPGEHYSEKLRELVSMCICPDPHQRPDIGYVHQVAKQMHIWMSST
Assay [17] shares this target. Particulars: at 1 µM.
Assay [18] concerns the target Serine/threonine-protein kinase Nek7 (Homo sapiens) (UniProt Q8TDX7). Particulars: at 0.1 µM.
Assay [19] has the same target. Particulars: at 1 µM.
Assay [20] addresses T7, Serine/threonine-protein kinase Nek9 (Homo sapiens) (UniProt Q8TD19).
T7 sequence (whole entry): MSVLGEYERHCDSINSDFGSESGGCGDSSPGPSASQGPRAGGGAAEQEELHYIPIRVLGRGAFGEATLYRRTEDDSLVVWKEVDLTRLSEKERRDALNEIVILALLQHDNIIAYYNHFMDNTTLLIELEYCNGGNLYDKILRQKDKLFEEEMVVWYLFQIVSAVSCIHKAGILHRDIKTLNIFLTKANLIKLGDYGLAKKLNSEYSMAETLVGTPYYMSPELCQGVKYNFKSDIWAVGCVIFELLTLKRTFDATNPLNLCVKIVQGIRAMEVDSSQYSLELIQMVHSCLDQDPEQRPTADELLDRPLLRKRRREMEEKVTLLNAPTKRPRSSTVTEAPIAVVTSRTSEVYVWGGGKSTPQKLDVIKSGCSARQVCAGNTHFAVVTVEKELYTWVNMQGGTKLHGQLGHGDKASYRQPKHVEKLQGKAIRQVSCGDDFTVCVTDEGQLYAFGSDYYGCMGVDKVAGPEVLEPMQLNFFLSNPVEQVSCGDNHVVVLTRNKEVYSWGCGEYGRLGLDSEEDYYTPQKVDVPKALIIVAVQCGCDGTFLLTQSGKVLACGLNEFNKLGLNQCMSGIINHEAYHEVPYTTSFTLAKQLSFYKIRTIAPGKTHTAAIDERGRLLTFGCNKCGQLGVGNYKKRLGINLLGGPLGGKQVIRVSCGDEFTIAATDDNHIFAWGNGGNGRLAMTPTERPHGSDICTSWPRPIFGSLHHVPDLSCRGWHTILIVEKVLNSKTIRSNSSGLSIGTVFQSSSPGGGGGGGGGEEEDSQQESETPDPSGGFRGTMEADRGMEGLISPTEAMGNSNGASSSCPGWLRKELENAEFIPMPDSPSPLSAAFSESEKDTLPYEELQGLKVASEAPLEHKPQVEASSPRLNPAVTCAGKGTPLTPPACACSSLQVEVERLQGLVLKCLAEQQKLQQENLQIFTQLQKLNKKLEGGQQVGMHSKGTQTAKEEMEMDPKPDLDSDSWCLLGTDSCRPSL
The note with it: at 0.1 µM.

Experimental findings from ChEMBL document CHEMBL1961873, “Compounds: GSK PKIS; Assays: Nanosyn kinase panel” (2012) are described below.

By inhibition is commonly meant the drop in the measured response relative to a control, in per cent.

Serine/threonine-protein kinase Nek7 (Homo sapiens), sequence (Q8TDX7 whole entry, looked up): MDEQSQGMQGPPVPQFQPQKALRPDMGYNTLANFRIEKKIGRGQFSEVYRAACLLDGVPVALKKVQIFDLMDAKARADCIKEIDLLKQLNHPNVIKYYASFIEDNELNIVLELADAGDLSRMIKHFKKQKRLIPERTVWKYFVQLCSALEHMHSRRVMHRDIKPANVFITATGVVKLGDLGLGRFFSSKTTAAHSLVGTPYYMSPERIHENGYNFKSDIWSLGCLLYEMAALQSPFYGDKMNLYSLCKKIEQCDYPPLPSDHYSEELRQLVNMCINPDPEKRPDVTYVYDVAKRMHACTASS
Sphingosine kinase 1 (Homo sapiens), sequence (Q9NYA1 whole entry): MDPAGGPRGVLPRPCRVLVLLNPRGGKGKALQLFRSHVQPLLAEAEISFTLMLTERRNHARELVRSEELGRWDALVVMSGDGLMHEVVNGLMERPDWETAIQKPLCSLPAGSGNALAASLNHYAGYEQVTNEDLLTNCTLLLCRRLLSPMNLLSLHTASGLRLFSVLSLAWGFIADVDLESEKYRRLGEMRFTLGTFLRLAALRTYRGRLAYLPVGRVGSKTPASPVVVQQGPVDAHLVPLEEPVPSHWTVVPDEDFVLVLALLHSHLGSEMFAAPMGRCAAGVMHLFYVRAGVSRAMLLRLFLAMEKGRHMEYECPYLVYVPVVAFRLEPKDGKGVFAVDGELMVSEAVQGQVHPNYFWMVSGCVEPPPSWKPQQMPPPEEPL

On to `COc1cc(N2CCN(C(C)C)CC2)ccc1Nc1nc(Nc2cccc(F)c2C(=O)O)c2cc[nH]c2n1`, for which the inhibition in assay [1] was -1.68%; in [2], -0.64%; in assay [3], -0.33%; in assay [4], 6.3%; in assay [5] it was 22.4%; in assay [6] it was 4.18%. Also, the inhibition is 3.93% in assay [7]; 6.66% in assay [8]; 8.91% in assay [9]; 5.22% in assay [10]; 7.25% in assay [11]; 2.08% in [12]. Also, the inhibition came out at 5.01% in assay [13]; 5.22% in assay [14]; 3.86% in [15]; 2.61% in assay [16]; 5.14% in assay [17]; 3.58% in [18]. Further, the inhibition in assay [19] worked out at 3.43%; in assay [20] it was 9.89%.
